NTR1 agonist = agonists of human NTR1, primary screen, imaging, U2OS cells, beta-arrestin-GFP, high content; AID 493036, 2011; actives 0.17% (n = 330,000); activation, % at 20 µM; NTR1-U2OS beta-arrestin-GFP spot imaging, agonist mode; Neurotensin receptor type 1 (Homo sapiens), P30989;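 active means activation at or above 40% of the spot to cytoplasm intensity ratio, with at least 20 cells analyzed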;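 further: 0% = DMSO without peptide and 100% = 100 nM NTR1 peptide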
TMEM16A inh = TMEM16A chloride channel inhibitors, primary screen, cell-based, HTS; Anoctamin-1 (Mus musculus), Q8BHY3; HEK293 TMEM16A/YFP iodide influx fluorescence, ionomycin; normalized B-score (activity score, 25-100; higher = stronger inhibition) at 10 µM; actives 1.2% (n = 310,000);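 active means ratio plate-corrected score three or more library SD toward inhibition, starting fluorescence score within five deviations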;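 further: score derived from kinetic fluorescence span divided by baseline fluorescence per well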
Target sequence (Q8BHY3 whole entry, looked up): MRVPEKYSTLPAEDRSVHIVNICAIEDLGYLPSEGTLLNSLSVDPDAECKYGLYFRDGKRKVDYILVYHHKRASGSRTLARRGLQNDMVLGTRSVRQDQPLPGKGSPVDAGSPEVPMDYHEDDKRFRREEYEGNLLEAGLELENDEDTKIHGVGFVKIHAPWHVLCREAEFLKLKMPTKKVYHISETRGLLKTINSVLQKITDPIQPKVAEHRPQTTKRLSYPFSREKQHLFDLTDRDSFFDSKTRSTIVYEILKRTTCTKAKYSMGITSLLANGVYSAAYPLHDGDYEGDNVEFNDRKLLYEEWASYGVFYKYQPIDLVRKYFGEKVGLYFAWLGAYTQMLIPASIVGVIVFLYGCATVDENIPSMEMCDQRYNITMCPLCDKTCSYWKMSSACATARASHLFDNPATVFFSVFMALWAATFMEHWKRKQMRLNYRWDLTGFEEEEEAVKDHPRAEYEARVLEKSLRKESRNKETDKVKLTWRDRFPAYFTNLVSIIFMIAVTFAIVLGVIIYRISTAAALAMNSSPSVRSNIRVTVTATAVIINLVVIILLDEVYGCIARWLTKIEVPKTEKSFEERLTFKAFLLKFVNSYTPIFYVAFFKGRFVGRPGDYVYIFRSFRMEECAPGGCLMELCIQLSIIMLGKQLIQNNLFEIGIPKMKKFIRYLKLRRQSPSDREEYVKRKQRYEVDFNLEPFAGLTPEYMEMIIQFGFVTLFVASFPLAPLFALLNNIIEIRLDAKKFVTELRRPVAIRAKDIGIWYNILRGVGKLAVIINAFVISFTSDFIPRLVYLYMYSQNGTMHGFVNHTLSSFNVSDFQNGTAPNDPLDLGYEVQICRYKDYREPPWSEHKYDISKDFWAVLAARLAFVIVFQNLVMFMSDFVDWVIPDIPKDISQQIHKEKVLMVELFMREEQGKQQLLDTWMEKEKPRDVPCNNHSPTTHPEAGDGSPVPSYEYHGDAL
MEKK2mut PB1 HTS = MEK5 binding signal on mutant MEKK2 PB1, primary screen, biochemical, multiplex bead flow cytometry, Alexa488-MEK5. Alexa488-MEK5 binding to MEKK2 mutant. percent response, % at 10 µM. actives 0.35% (n = 290,000). AID 1530, 2009; in the data active means percent response above about 24%, passing the limit was not always enough
MEKK2 WT-MEK5 = modulators of MEK5 binding to wildtype MEKK2, primary screen, biochemical, multiplex bead flow cytometry, Alexa488-MEK5; binding response (% of control), % at 10 µM; Mitogen-activated protein kinase kinase kinase 2 (Homo sapiens), Q9Y2U5; Alexa488-MEK5 binding to MEKK2 WT; actives lie on both sides; AID 1531, 2009; actives 1.1% (n = 290,000); in the data active means binding response below about 67% or above about 130%
MEKK3 PB1 HTS = modulators of MEKK3-MEK5 PB1 binding, primary screen, biochemical, wildtype MEKK3, multiplex bead flow cytometry, Alexa488-MEK5. Mitogen-activated protein kinase kinase kinase 3 (Homo sapiens), Q99759. actives 1.4% (n = 290,000). bead-based flow cytometry, Alexa488-MEK5 binding to MEKK3; actives lie on both sides; 0 = blocked by unlabeled MEK5, 100 = vehicle. binding response (% of control), % at 10 µM;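 active means binding response more than 3 SD above or below the average of its plate-row segment, actives on both sides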;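 further: Alexa488 bead fluorescence after subtracting the streptavidin-only scavenger bead signal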
TMEM16A act = TMEM16A chloride channel activators or potentiators, primary screen, cell-based, HTS; Anoctamin-1 (Mus musculus), Q8BHY3; HEK293 TMEM16A/YFP-H148Q/I152L, iodide quench fluorescence; stronger effect = lower value; B-score at 10 µM; actives 0.3% (n = 340,000);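 active means fluorescence-ratio B-score plate-corrected deviation score at least 3 library SD below zero, with starting fluorescence score within 5 deviations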;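 further: channel opened by trigger with iodide after compound preincubation; score built on the fluorescence ratio of max minus min over baseline; more negative score means more quench and so TMEM16A activation or potentiation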
MEKK2wt confirm = modulators of MEK5 binding to wildtype MEKK2, confirmation, biochemical, single concentration, multiplex bead flow cytometry. shares compounds with MEKK3 PB1 HTS. Alexa488-MEK5 binding to MEKK2 WT; actives lie on both sides. binding response (% of control), % at 10 µM. actives 2.4% (n = 5,900). AID 1892, 2009; in the data active means binding response below about 16% or above about 210%; inactive means in between
MEKK2mut confirm = mutant MEKK2 PB1-MEK5 binding signal retest – biochemical, single concentration, multiplex bead flow cytometry, confirmation; shares compounds with MEKK3 PB1 HTS; Alexa488-MEK5 binding to MEKK2 mutant; percent response, % at 10 µM; actives 2% (n = 5,900); in the data active means percent response mostly above about 71%, no sharp cut-off; inactive means mostly below about 38%;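 further: higher means compound restores mutant binding toward wildtype level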
MEKK3 confirm = MEKK3 wild-type PB1 binding to MEK5, inhibitors, confirmation, biochemical, bead multiplex flow cytometry, single concentration, wildtype. shares compounds with MEKK3 PB1 HTS. Alexa488-MEK5 binding to MEKK3; stronger effect = lower value. binding response (% of control), % at 10 µM. actives 1.8% (n = 5,900);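 active means binding response below 72% of control, or above a set upper limit, though filed actives all read lower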;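 further: 100% = DMSO only wells and 0% = binding blocked by excess unlabeled MEK5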
* hit, by the source's call; i = inactive; · = no result given; [ ] = remark or other dose. Shown are actives, neighbours in structure and some others; about 3.4% of the full set was active somewhere.

SMILES	NTR1 agonist	TMEM16A inh	MEKK2mut PB1 HTS	MEKK2 WT-MEK5	MEKK3 PB1 HTS	TMEM16A act	MEKK2wt confirm	MEKK2mut confirm	MEKK3 confirm
O=C(NCCCN1CCOCC1)c1ccc(Cl)cc1[N+](=O)[O-]	0	i	-6	107	108	i	·	·	·
CN(C)c1ccc(NC(=O)CN2C(=O)c3ccccc3C2=O)cc1	0	i	6	105	102	i	·	·	·
COc1ccc(OCc2nc3c4cc(OC)c(OC)cc4nc(=S)n3[nH]2)cc1	0	i	1	106	128*	i	105	4	105
COc1ccc(CCNC(=O)CSc2ccc(-c3ccccc3)nn2)cc1	1	i	0	104	131*	·	99	-12	97
O=C(CCC(=O)Nc1ccc(Cl)cc1Cl)NNC(=O)[C@@H]1CCCC[C@@H]1C(=O)O	·	i	-21	1.0*[inhibitor]	1.0*[inhibitor]	i	93	-8	95
Cc1ccc(-n2cccc2/C=C2/C(=N)N3C(=NC2=O)SN=C3S(C)(=O)=O)cc1	-1	i	1	108	117	i	·	·	·
CC(C)S(=O)(=O)CC(=O)c1ccc(Cl)cc1	-2	i	5	104	103	i	·	·	·
Cc1cc(NS(=O)(=O)c2ccc(NC(=O)CSc3nnc(-c4ccco4)n3C)cc2)nc(C)n1	1	i	1	111	141*	i	110	11	107
COc1cc2c(cc1OC)C(Cc1ccc(O)c(Oc3ccc(C[C@H]4c5cc(OC)c(OC)cc5CCN4C)cc3)c1)N(C)CC2 (some centres undefined)	0	·	·	·	·	·	·	·	·
O=C(NC1CCCCC1)C(c1ccc(Cl)cc1)N1CCC2(CC1)OCCO2 (centres undefined)	1	i	-16	2.0*[inhibitor]	2.0*[inhibitor]	i	109	5	107
CC12CCC(C)(c3nc4ccccc4nc31)C2(C)C	0	i	-3	97	96	i	·	·	·
COc1ccc(NC(=O)N2CCN(c3ccc([N+](=O)[O-])cc3)CC2)cc1OC	4	i	-13	56	45*[inhibitor]	i	87	-2	80
OCCCCNCc1ccc(OCc2ccccc2Cl)cc1	-1	i	27*	163*	101	i	170	41	111
Cc1cccc(C(=O)NC(=S)NNC(=O)COc2ccc(Cl)cc2)c1	0	·	1	102	103	i	·	·	·
